# Most compounds without a hit are left out; they make up all but 15% or so of the library.
# Pf growth 96h = Primary qHTS for delayed death inhibitors of the malarial parasite plastid, 96 hour incubation; P. falciparum luciferase reporter growth, 96 h; Potency, µM (doses to about 28.7 µM), for the others: top-dose activity change, negative = inhibition, hits mostly inhibitors; actives 6.9% (n = 320,000); AID 504834, 2011; further: potency means the concentration at half of the fitted maximal effect; on the % scale 0 is the no-effect control and ±100 the full control effect
#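 Readout is luminescence from an integrated firefly luciferase in P. falciparum. Red cells, 2% hematocrit and 0.05% parasitemia final, were cultured with compound through two parasite generations (96 hours) at 37 C, 5% CO2.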
# SARS PLpro yeast = qHTS of Yeast-based Assay for SARS-CoV PLP | S. cerevisiae expressing SARS-CoV PLpro, growth rescue | Potency, µM (series often up to 32.9 µM), for the others: at the top dose activity, positive = growth rescue, actives largely listed as activators | actives 0.19% (n = 330,000); calls by dose curve; further: potency means the concentration at half of the fitted maximal effect; 0% is about no effect; nearly all actives have a fitted effect of over 55% in size
# Sm TGR inh = qHTS Assay for the Inhibitors of Schistosoma Mansoni Peroxiredoxins. actives 3% (n = 360,000). Potency, µM (highest dose often 114 µM), without a hit: top-dose activity change, negative = inhibition, actives largely listed as inhibitors. Schistosoma mansoni thioredoxin glutathione reductase (TGR), Q962Y6. purified TGR, DTNB reduction, TNB absorbance 405 nm; further: potency means the concentration at half of the fitted maximal effect; on the % scale 0 is the no-effect control and ±100 the full control effect; nearly all actives have a fitted effect of over 60% in size
#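 TGR 20 nM + NADPH 100 uM (dispensed conc.), cpd preinc 15 min RT; start with NADPH (500 uM addition) then DTNB (15 mM addition). Kinetic TNB absorbance, 405 nm filter. Four-parameter Hill fit across titration.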
# HCV inhibitor = qHTS Assay for Inhibitors of Hepatitis C Virus (HCV) | Huh7.5.1 HCVcc-Cre infection, luciferase reporter, 44 h | Potency, µM (highest dose often 41.8 µM), for inactives: at the highest dose activity change, negative = inhibition, most hits filed as inhibitors | actives 3.4% (n = 340,000); further: potency means the concentration at half of the fitted maximal effect; on the % scale 0 is the no-effect control and ±100 the full control effect
#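 Whole-lifecycle infectious HCVcc-Cre system; cells 1,000/well, compound then virus (~0.5 moi) added 4 h after plating, 44 h culture. Luciferase read 15 sec following 15 min substrate incubation, room temp.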
# Pf growth 48h = Primary qHTS for delayed death inhibitors of the malarial parasite plastid, 48 hour incubation; P. falciparum luciferase growth in erythrocytes, 48 h; Potency, µM (doses to about 28.7 µM), for inactives: at the top dose activity change, negative = inhibition, hits mostly inhibitors; actives 5.9% (n = 310,000); AID 504832, 2011; further: potency means the concentration at half of the fitted maximal effect; on the % scale 0 is the no-effect control and ±100 the full control effect
#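 Erythrocytes infected with P. falciparum carrying an integrated firefly luciferase reporter (2% hematocrit, 0.1% parasitemia final) were exposed to compounds in RPMI 1640 with 0.5% Albumax at 37 C, 5% CO2. Growth inhibition was scored as reduced luminescence.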
# HCMV antiviral = qHTS Assay for inhibitors of the human cytomegalovirus (HCMV). actives 4.5% (n = 410,000). activity change, negative = inhibition, % at 57.5 µM. HFF cells, HCMV-luciferase reporter, 72 h; active compounds read low; in the data active means activity change below about -60%; inconclusive means no clear call, values can overlap the other calls; inactive means above about -39%; further: on the % scale 0 is the no-effect control and ±100 the full control effect
#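 Two-dose cell screen: HFF monolayers treated with compounds and infected with luciferase-expressing HCMV at 1 PFU/cell, 72 h at 37C, then lysed for luciferase measurement.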
# * hit, by the source's call; u = inconclusive; x = no result given. Unless noted, the call rests on the fitted dose curve; in most records, active means well fitted curve in the direction sought with a large enough effect; inconclusive means small, poorly fitted or top-dose-only effect, or another doubt; inactive means no such curve, though single readings can be large; an effect the other way counts as inactive or inconclusive.
SMILES,Pf growth 96h,SARS PLpro yeast,Sm TGR inh,HCV inhibitor,Pf growth 48h,HCMV antiviral
c1ccc(Oc2nc(-c3ccccn3)nc3ccccc23)cc1,1.3µM*,-4%,-13%,7.9µM*,1.7µM*,u
Cc1nn(-c2ccc(F)cc2)c(Cl)c1/C=C/C(=O)OCC(=O)Nc1c(F)c(F)c(F)c(F)c1F,-6%,-3%,0%,u,11%,-71*
COc1ccc(N(CC(=O)Nc2ccccc2OC)S(=O)(=O)c2ccc(NC(C)=O)cc2)cc1,u,2%,0%,u,u,u
CCCCNC(=O)c1[nH]c(=O)cnc1-c1ccccc1,x,x,x,x,x,13
O=c1[nH]c2cc(C(F)(F)F)c(N3CCOCC3)cc2n(CP(=O)(O)O)c1=O,16%,x,x,x,12%,x
COc1cccc(-n2nnc3c(=O)n(CC(=O)NC4CCCC4)cnc32)c1,0.33µM*,5%,1%,17%,3%,46
Cc1c(O)ccc(/C=N/Nc2ncccc2[N+](=O)[O-])c1O,u,-5%,-22%,u,137%,-69*
CCOC(=O)c1ccc(NC(=O)NNS(=O)(=O)c2cc(OC)ccc2OC)cc1,5.2µM*,0%,4%,-3%,41%,63
CCc1c(C)c2ccc(OC(C)C(=O)NC(Cc3c[nH]c4ccc(O)cc34)C(=O)O)c(C)c2oc1=O (stereo unspecified),33%,3%,-29%,-3%,-6%,-19
Cc1ccc(-c2nnc(SCC(=O)NCC3CCCO3)nc2-c2ccc(C)cc2)cc1 (stereo unspecified),u,9%,-2%,-3%,15µM*,-10
CCN(CC)c1ccc(S(=O)(=O)N2CCOCC2)cc1NC(=O)CN1C(=O)NC2(CCCC2)C1=O,u,3%,0%,2%,u,-37
COc1ccc(NC(=O)CSc2ccc3nnc(-c4ccccn4)n3n2)cc1,12µM*,-1%,0%,x,u,-21
CSc1cccc(NS(=O)(=O)c2ccc3[nH]cc(C(=O)N4CCCC4)c(=O)c3c2)c1,x,x,11%,x,x,6
C=CCN(c1ccc(F)cc1)S(=O)(=O)c1cc(C(=O)OCC(=O)N(C)C2CCS(=O)(=O)C2)ccc1Cl (stereo unspecified),-1%,0%,-3%,3%,u,-15
CC1(C(=O)Nc2ccccc2)Cc2c(-c3ccc4c(c3)OCO4)ccnc2O1 (stereo unspecified),x,x,x,x,x,-23
COc1ccc(/C=N/NC(=O)c2ccccc2O)cc1Cn1cc(Cl)cn1,0%,2%,14%,22%,47%,-12
O=C(c1cc(-c2ccncc2)nc2ccccc12)N1CCN(c2ccccc2O)CC1,4.7µM*,-1%,-23%,-27%,12µM*,6
CCC(C)CCN1C(N(C)C)=NC[C@@H]1CC(C)C (stereo partly specified),u,0%,-5%,u,13µM*,-6
CCCCCCCCSc1nnc(/N=C/N(C)C)s1,22%,1%,-4%,-7%,23%,6
Cc1ccc2c(c1)c1c3n2CCN=C3CCC1,u,-4%,-20%,u,u,42
O=C(Cn1c2ccc(F)cc2c2nc3n(c(=O)c21)CCS3)Nc1ccc(Cl)cc1F,0%,0%,-7%,u,u,u
CC(=O)c1ccc(NC(=O)Cn2c3ccccc3c3nc(=O)cc(C)n32)cc1,-25%,0%,-14%,0%,-27%,34
CC(=O)c1ccc(NC(=O)c2ccc3c(c2)nnn3C2CCCC2)cc1,x,x,8%,x,x,-4
COc1ccc(N2CCN(C(=O)c3sc4nc(-c5ccc(F)cc5)cn4c3C)CC2)cc1,25%,8%,5%,8%,26%,12
Cc1ccc(NC(=O)CN(C)CC(=O)Nc2ccccc2-c2ccccc2)cc1,13µM*,-3%,13%,u,u,-4
SMILES,Pf growth 96h,SARS PLpro yeast,Sm TGR inh,HCV inhibitor,Pf growth 48h,HCMV antiviral
COC(=O)C1=C(C)NC(C)=C(C(=O)OC)C1C(=O)OC(C)C(=O)c1ccccc1 (stereo unspecified),u,1%,2%,15%,u,6
CC(C(=O)NCCc1ccc(Cl)cc1)n1c(=O)c2cccn2c2cccnc21 (stereo unspecified),13%,-29%,-2%,11µM*,1%,0
c1cncc(-c2nc3ccccc3[nH]2)c1,0%,-1%,6%,-3%,72%,6
Cc1nc(SCC(=O)N2c3ccccc3NC(=O)CC2C)c2c(C)c(C)sc2n1 (stereo unspecified),13µM*,-2%,0%,-20%,u,-27
CCOc1ccc(OCCOCCN2CCOCC2)cc1,26%,-2%,0%,23%,x,14
CCCN1C(=O)c2cc(C(=O)Nc3ccccc3OC)ccc2C1Nc1ccccc1OC (stereo unspecified),u,0%,6%,11µM*,10µM*,-29
Cc1ncc(CSc2nnnn2-c2ccccc2)c(N)n1,x,-2%,45µM*,8%,8%,11
COc1ccc(NC(=S)Nc2ccccc2)cc1,-30%,5%,-34%,2%,19%,u
COCCCN(C(=O)CCOc1ccc(C(C)(C)C)cc1)c1c(N)n(Cc2ccccc2)c(=O)[nH]c1=O,u,-5%,2%,-22%,13µM*,x
CNc1nc(Nc2ccc(C)c(Cl)c2)c2cnn(C)c2n1,0%,-5%,-7%,u,2%,38
c1ccc(C(c2ccccc2)N2CCN(Cc3nc(-c4cnccn4)no3)CC2)cc1,u,-3%,25µM*,-8%,u,12
O=C(c1nc2ccccn2c1CNCCCn1cccn1)N1CCCC1,13µM*,-1%,-13%,1%,-4%,5
CC1CCN(CCC(=O)Nc2ccc(F)c(F)c2)CC1,0%,-3%,-9%,-6%,13%,4
COc1ccc(N2CCN(C(=S)Nc3ccccc3OC)CC2)cc1,-20%,1%,5%,8%,10%,-20
COc1cc(NC(=O)c2ccc(Cl)cc2)c(OC)cc1NC(=O)CN1CCCCC1,-16%,3%,-18%,7.9µM*,-18%,17
COC(=O)C1=C(C)NC(=S)N(C(C)=O)C1c1ccc(OC)c(OC)c1 (stereo unspecified),u,7%,0%,1%,-13%,-11
CC(=O)c1ccc(N2CCN(S(=O)(=O)c3cc4[nH]c(=O)c(=O)[nH]c4cc3C)CC2)cc1,-4%,x,-7%,11%,2.3µM*,32
CC1(C(=O)NS(=O)(=O)c2ccc3c(c2)CCO3)CCN1C(=O)CCC1CCCC1 (stereo unspecified),x,x,x,x,x,3
Cc1ccc(SCc2nc3ncccn3c2Br)cc1,-5%,0%,-21%,1%,-18%,-8
